Our source for the binding signal values is article PMC7862700, “An all-to-all approach to the identification of sequence-specific readers for epigenetic DNA modifications on cytosine”.

Holding throughout (assay): DAPPL (digital affinity profiling via proximity ligation, sequencing); 10 mM Tris-HCl pH 7.5, 50 mM NaCl, 1 mM DTT, 4% glycerol, room temperature, 30 min; GST-TFs on glutathione beads, 16-mer random dsDNA library, 0.1% formaldehyde crosslink after washing; high values mean tight binding
One assay addresses ETV5 (Homo sapiens, UniProt P41161 1-510). The settings on record: protein: recombinant; tags: N-terminal GST; dsDNA, one strand shown. Put shortly:
(§1)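 Human transcription factors fused to GST were expressed in yeast, captured on glutathione beads, given DNA barcodes and pooled with a GST-only negative control. Pools were incubated with 200 nmole of a 16-mer random double-stranded DNA library in Tris/NaCl/DTT/glycerol buffer at room temperature for 30 min. They were then washed, crosslinked with 0.1% formaldehyde, proximity-ligated (BsaI/T4 ligase, 1 h, 37 °C), PCR-amplified and sequenced on an Illumina NextSeq500. Binding signal is each 6-mer's read frequency for a factor divided by its frequency for the GST control.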

The next assay has as its target HSF1 (Homo sapiens, UniProt Q00613 1-529). The conditions noted are these: protein: recombinant; tags: N-terminal GST; chain copies: 3; dsDNA, one strand shown. Put shortly:
as §1

For the next assay, the target named is T1, SPIC (Homo sapiens, UniProt Q8N5J4 1-248).
T1 sequence: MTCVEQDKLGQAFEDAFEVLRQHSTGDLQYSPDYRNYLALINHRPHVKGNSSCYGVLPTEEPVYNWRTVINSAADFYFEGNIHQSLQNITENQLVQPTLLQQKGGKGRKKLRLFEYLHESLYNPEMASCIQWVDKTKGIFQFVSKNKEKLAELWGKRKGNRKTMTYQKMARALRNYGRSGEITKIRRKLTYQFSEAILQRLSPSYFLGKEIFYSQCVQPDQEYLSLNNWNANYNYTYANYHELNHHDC
The settings on record: protein: recombinant; tags: N-terminal GST; dsDNA, one strand shown. Summed up:
as §1

Another assay deals with ELF4 (Homo sapiens, UniProt Q99607 1-663). The conditions noted are these: protein: recombinant; tags: N-terminal GST; dsDNA, one strand shown. Put shortly: as §1
The target in another assay is T2, ELK4 (Homo sapiens, UniProt P28324-2 1-405).
T2 sequence: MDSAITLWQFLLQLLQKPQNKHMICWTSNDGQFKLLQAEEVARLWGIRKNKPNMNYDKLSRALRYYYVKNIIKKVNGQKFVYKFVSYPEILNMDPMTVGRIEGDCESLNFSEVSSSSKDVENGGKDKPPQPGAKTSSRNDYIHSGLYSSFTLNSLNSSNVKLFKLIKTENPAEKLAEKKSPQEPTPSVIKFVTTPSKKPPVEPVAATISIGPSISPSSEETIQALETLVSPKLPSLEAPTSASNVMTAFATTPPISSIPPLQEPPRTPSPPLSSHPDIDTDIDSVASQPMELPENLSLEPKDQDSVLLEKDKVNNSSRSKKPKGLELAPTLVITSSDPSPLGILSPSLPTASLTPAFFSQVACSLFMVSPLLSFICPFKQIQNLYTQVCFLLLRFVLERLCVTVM
The settings on record: protein: recombinant; tags: N-terminal GST; dsDNA, one strand shown. Put shortly:
as §1

Another assay has as its target T3, ETV2 (Homo sapiens, UniProt O00321 1-342).
T3 sequence: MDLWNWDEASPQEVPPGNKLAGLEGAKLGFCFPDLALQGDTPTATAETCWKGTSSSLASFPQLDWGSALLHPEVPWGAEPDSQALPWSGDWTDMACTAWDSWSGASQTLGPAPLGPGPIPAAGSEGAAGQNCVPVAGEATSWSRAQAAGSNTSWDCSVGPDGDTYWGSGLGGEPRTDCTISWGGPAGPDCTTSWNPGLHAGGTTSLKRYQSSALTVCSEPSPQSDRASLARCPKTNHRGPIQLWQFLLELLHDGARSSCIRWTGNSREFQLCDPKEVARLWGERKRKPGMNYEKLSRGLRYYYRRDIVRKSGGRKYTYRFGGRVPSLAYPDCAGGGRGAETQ
The settings on record: protein: recombinant; tags: N-terminal GST; dsDNA, one strand shown. Put shortly: as §1

In another assay the target is CRX (Homo sapiens, UniProt O43186 1-299). The conditions noted are these: protein: recombinant; tags: N-terminal GST; dsDNA, one strand shown. Put shortly:
as §1

In another assay the target is ETV1 (Homo sapiens, UniProt P50549 1-477). The settings on record: protein: recombinant; tags: N-terminal GST; dsDNA, one strand shown. Put shortly:
as §1

In a further assay the target is T4, FEV (Homo sapiens, UniProt Q99581 1-238).
T4 sequence: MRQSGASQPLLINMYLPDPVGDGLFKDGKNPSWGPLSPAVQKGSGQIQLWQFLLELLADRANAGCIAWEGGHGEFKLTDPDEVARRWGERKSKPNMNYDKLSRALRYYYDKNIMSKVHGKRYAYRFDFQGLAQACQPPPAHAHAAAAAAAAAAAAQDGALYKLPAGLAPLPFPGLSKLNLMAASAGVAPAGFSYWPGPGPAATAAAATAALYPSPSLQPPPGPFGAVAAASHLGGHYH
The conditions noted are these: protein: recombinant; tags: N-terminal GST; dsDNA, one strand shown. Put shortly:
as §1

The target of the next assay is T5, ELF3 (Homo sapiens, UniProt P78545 1-371).
T5 sequence: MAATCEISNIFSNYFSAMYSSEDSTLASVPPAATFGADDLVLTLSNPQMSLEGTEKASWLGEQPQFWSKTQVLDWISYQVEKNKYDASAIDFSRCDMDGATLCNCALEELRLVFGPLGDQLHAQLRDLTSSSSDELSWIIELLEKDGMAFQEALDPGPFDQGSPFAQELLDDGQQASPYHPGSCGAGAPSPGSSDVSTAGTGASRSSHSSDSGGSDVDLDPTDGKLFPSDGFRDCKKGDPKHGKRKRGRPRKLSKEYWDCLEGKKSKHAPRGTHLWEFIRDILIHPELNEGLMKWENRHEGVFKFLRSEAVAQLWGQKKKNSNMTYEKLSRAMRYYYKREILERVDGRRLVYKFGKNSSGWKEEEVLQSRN
The conditions noted are these: protein: recombinant; tags: N-terminal GST; dsDNA, one strand shown. Summed up:
as §1

HSF1, sequence (Q00613 whole entry): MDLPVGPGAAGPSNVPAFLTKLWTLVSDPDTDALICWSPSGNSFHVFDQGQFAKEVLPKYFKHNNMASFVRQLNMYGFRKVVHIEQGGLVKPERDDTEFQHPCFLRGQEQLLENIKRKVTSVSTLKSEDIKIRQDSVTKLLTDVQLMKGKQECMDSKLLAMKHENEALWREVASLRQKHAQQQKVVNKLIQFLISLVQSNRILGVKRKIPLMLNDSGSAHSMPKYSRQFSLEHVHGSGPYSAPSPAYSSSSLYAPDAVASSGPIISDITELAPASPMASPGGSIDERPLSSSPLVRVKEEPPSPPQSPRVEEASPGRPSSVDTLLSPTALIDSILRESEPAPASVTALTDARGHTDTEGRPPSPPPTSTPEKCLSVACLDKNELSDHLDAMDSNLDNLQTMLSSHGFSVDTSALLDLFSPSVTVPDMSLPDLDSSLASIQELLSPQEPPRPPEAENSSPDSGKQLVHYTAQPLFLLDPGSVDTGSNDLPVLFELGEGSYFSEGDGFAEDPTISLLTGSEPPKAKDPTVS
ETV5, sequence (P41161 whole entry, the tested form may be a part): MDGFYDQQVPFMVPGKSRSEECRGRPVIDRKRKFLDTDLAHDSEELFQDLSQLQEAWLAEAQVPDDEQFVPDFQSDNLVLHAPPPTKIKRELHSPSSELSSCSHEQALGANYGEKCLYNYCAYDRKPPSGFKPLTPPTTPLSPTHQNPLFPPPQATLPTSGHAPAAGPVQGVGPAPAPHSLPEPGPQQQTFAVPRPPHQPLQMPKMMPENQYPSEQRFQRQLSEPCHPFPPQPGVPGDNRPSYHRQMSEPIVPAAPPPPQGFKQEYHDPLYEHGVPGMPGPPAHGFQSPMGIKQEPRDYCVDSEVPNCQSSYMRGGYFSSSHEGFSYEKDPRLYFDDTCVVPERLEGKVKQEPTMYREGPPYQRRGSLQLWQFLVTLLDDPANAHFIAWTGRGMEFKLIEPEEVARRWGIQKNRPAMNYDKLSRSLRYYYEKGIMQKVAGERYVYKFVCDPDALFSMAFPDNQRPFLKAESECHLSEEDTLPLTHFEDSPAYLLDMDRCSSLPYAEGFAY
ELF4, sequence (Q99607 whole entry): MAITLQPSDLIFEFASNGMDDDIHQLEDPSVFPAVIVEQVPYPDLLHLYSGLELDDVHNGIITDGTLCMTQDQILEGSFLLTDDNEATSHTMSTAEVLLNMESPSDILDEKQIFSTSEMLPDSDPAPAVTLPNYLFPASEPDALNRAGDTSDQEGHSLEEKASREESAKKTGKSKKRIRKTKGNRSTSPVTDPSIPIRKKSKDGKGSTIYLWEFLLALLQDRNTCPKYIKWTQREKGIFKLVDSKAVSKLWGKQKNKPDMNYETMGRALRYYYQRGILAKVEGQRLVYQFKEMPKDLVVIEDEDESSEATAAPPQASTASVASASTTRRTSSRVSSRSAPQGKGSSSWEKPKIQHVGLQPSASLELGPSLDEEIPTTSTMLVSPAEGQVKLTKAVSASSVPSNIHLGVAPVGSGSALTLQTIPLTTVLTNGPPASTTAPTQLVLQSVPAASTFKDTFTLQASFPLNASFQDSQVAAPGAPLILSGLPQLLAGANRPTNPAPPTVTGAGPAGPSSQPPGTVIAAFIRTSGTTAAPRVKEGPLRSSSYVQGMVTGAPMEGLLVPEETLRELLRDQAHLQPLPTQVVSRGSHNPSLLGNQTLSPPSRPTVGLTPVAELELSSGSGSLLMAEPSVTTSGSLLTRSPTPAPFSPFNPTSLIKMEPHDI
CRX, sequence (O43186 whole entry): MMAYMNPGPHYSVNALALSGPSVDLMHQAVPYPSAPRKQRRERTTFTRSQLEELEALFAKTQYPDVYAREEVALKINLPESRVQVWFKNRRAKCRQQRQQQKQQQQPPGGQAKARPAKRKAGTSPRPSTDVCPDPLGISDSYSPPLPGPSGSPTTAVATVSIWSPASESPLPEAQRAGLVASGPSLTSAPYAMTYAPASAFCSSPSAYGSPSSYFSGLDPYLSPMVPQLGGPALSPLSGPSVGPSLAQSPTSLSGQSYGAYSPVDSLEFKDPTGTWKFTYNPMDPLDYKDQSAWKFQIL
ETV1, sequence (P50549 whole entry): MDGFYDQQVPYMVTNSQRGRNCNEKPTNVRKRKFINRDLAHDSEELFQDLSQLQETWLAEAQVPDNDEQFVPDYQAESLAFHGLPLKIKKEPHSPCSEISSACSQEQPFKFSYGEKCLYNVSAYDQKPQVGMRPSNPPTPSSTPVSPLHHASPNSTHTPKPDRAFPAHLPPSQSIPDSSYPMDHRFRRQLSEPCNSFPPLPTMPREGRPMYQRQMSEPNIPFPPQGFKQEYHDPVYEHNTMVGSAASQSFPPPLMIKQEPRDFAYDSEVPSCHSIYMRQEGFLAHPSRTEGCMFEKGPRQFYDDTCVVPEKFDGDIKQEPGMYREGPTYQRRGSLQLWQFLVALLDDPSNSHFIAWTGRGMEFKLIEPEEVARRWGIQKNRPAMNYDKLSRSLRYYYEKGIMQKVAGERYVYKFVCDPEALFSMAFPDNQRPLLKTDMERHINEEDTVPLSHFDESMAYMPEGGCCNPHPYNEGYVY

Take TTAGCG: the binding signal was 1 fold enrichment (6-mer frequency, TF over GST control) with ETV5; 1.49 fold enrichment (6-mer frequency, TF over GST control) with HSF1; 1.03 fold enrichment (6-mer frequency, TF over GST control) with SPIC; 1.14 fold enrichment (6-mer frequency, TF over GST control) with ELF4; 1.05 fold enrichment (6-mer frequency, TF over GST control) in the assay with ELK4; 1.14 fold enrichment (6-mer frequency, TF over GST control) with ETV2. Further, the binding signal in the assay with CRX is 2.24 fold enrichment (6-mer frequency, TF over GST control); with ETV1 it was 1.07 fold enrichment (6-mer frequency, TF over GST control).

Consider CCGTCC, for which the binding signal with FEV is 1.38 fold enrichment (6-mer frequency, TF over GST control); with ETV5, 1.26 fold enrichment (6-mer frequency, TF over GST control); in the assay with HSF1, 1.03 fold enrichment (6-mer frequency, TF over GST control); with SPIC, 1.39 fold enrichment (6-mer frequency, TF over GST control); with ELF4, 1.37 fold enrichment (6-mer frequency, TF over GST control); with ELK4 it was 1.28 fold enrichment (6-mer frequency, TF over GST control). Besides, the binding signal in the assay with ETV2 was 1.8 fold enrichment (6-mer frequency, TF over GST control); with ELF3, 1.43 fold enrichment (6-mer frequency, TF over GST control); with ETV1, 1.38 fold enrichment (6-mer frequency, TF over GST control).

As for TCCACC, the binding signal is 1.3 fold enrichment (6-mer frequency, TF over GST control) in the assay with FEV; 1.16 fold enrichment (6-mer frequency, TF over GST control) with ETV5; 1.13 fold enrichment (6-mer frequency, TF over GST control) in the assay with HSF1; 1.03 fold enrichment (6-mer frequency, TF over GST control) with SPIC; 1.19 fold enrichment (6-mer frequency, TF over GST control) with ELF4; 1.19 fold enrichment (6-mer frequency, TF over GST control) in the assay with ELK4. The binding signal with ETV2 was 1.27 fold enrichment (6-mer frequency, TF over GST control); in the assay with CRX, 1.04 fold enrichment (6-mer frequency, TF over GST control); with ETV1, 1.13 fold enrichment (6-mer frequency, TF over GST control).

As to TTACGA, the binding signal with FEV was 1.11 fold enrichment (6-mer frequency, TF over GST control); with ETV5 it was 1.07 fold enrichment (6-mer frequency, TF over GST control); with HSF1, 1.46 fold enrichment (6-mer frequency, TF over GST control); with SPIC it was 1.02 fold enrichment (6-mer frequency, TF over GST control); in the assay with ELF4, 1.16 fold enrichment (6-mer frequency, TF over GST control); in the assay with ELK4, 1.16 fold enrichment (6-mer frequency, TF over GST control). Besides, the binding signal with ETV2 was 1.17 fold enrichment (6-mer frequency, TF over GST control); in the assay with CRX, 1.89 fold enrichment (6-mer frequency, TF over GST control); with ETV1, 1.16 fold enrichment (6-mer frequency, TF over GST control).

For TGATTT, the binding signal with FEV was 1.26 fold enrichment (6-mer frequency, TF over GST control); with ETV5 it was 1.27 fold enrichment (6-mer frequency, TF over GST control); with HSF1, 1.27 fold enrichment (6-mer frequency, TF over GST control); with SPIC, 1.39 fold enrichment (6-mer frequency, TF over GST control); in the assay with ELF4 it was 1.23 fold enrichment (6-mer frequency, TF over GST control); with ELK4 it was 1.2 fold enrichment (6-mer frequency, TF over GST control). Besides, the binding signal with ETV2 is 1.29 fold enrichment (6-mer frequency, TF over GST control); with CRX it was 1.35 fold enrichment (6-mer frequency, TF over GST control); with ETV1, 1.31 fold enrichment (6-mer frequency, TF over GST control).

For GAATAC, the binding signal in the assay with ETV5 is 1.01 fold enrichment (6-mer frequency, TF over GST control); in the assay with HSF1, 1.16 fold enrichment (6-mer frequency, TF over GST control); in the assay with SPIC, 1.06 fold enrichment (6-mer frequency, TF over GST control); with ELF4, 1.01 fold enrichment (6-mer frequency, TF over GST control); with ELK4, 1.05 fold enrichment (6-mer frequency, TF over GST control); with ETV2, 1.05 fold enrichment (6-mer frequency, TF over GST control). Moreover, in the assay with ETV1, the binding signal is 1.09 fold enrichment (6-mer frequency, TF over GST control).

Turning to CTCCAT, the binding signal is 1.36 fold enrichment (6-mer frequency, TF over GST control) with FEV; 1.43 fold enrichment (6-mer frequency, TF over GST control) with ETV5; 1.21 fold enrichment (6-mer frequency, TF over GST control) with HSF1; 1.12 fold enrichment (6-mer frequency, TF over GST control) with SPIC; 1.28 fold enrichment (6-mer frequency, TF over GST control) with ELF4; 1.4 fold enrichment (6-mer frequency, TF over GST control) in the assay with ELK4. For the same sequence, the binding signal in the assay with ETV2 is 1.46 fold enrichment (6-mer frequency, TF over GST control); in the assay with CRX, 1.19 fold enrichment (6-mer frequency, TF over GST control); in the assay with ETV1, 1.3 fold enrichment (6-mer frequency, TF over GST control).

TTAGAA: the binding signal was 1.02 fold enrichment (6-mer frequency, TF over GST control) with FEV; 1.01 fold enrichment (6-mer frequency, TF over GST control) with ETV5; 1.93 fold enrichment (6-mer frequency, TF over GST control) in the assay with HSF1; 1.25 fold enrichment (6-mer frequency, TF over GST control) with SPIC; 1.04 fold enrichment (6-mer frequency, TF over GST control) in the assay with ELF4; 1.1 fold enrichment (6-mer frequency, TF over GST control) in the assay with ELK4. In addition, the binding signal with ETV2 was 1.13 fold enrichment (6-mer frequency, TF over GST control); in the assay with CRX, 2.08 fold enrichment (6-mer frequency, TF over GST control); with ETV1, 1.11 fold enrichment (6-mer frequency, TF over GST control).
